{"source": "PubChem BioAssay AID1345085", "about": "(National Center for Advancing Translational Sciences (NCATS), 2018)", "note": "Results filed as inconclusive are left out. Active and inactive are the calls of the source. Calls come from the whole dose curve; as a rule, active = well fitted cell-killing curve with a large enough effect; inconclusive = small, poorly fitted or top-dose-only effect, or effect the other way; inactive = no such curve, though single readings can be large or run the other way. % is set by controls: 0 for no effect and ±100 for the full control effect; potency is the fitted concentration of half-maximal effect."}
{"tested_on": "PA-1", "test": "Confirmatory qHTS for gynecologic anti-cancer compounds from libraries of approved drugs and bioactive compounds; note: nearly all actives have a fitted effect of over 55% in size", "conditions": "gynecologic cancer cell panel viability, ATPlite luminescence, 48 h; series mostly up to 57.6 µM; activity change, negative = viability loss: at the top concentration", "how_it_was_run": "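IC50 values derive from an ATPlite ATP-content luminescence assay following 48 h treatment at 37 C. Each compound ran as an 11-concentration, threefold series (57.5 uM to 0.977 nM); HEK 293T served as control line for selectivity index.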"}
{"smiles": "COc1ccccc1N1CCN(CC(O)COc2cccc3ccccc23)CC1", "note": "(stereo unspecified)", "activity change, negative = viability loss": "-27.1% (inactive)"}
{"smiles": "O=C(NCC(O)CO)c1ccncc1Nc1ccc(I)cc1F", "note": "(stereo unspecified)", "Potency": "0.0611 µM (active)"}
{"smiles": "CCN1CCN(Cc2ccc(-c3cc4c(NC(C)c5ccccc5)ncnc4[nH]3)cc2)CC1", "note": "(stereo unspecified)", "Potency": "24.3 µM (active)"}
{"smiles": "CN1CCN(c2ccc(OC(F)(F)F)c(Nc3ncc4c(n3)-c3c(c(C(N)=O)nn3CCO)CC4)c2)CC1", "Potency": "0.153 µM (active)"}
{"smiles": "Cc1nc(N)sc1-c1ccnc(Nc2ccc(N3CCOCC3)cc2)n1", "Potency": "4.32 µM (active)"}
{"smiles": "Cc1nc(Nc2n[nH]c3c2CN(C(=O)NC(CN(C)C)c2ccccc2)C3(C)C)c2sccc2n1", "note": "(stereo unspecified)", "Potency": "0.0243 µM (active)"}
{"smiles": "O=C(/C=C/c1cccc(S(=O)(=O)Nc2ccccc2)c1)NO", "Potency": "0.595 µM (active)"}
{"smiles": "C[C@]12CCC(=O)C=C1CC[C@@H]1[C@@H]2[C@@H](O)C[C@@]2(C)[C@H]1CC[C@]2(O)C(=O)CO", "Potency": "21.7 µM (active)"}
{"smiles": "COC(C(=O)N1Cc2[nH]nc(NC(=O)c3ccc(N4CCN(C)CC4)cc3)c2C1)c1ccccc1", "note": "(stereo unspecified)", "Potency": "7.69 µM (active)"}
{"smiles": "C#C[C@]1(O)CC[C@H]2[C@@H]3CCC4=CC(=O)CC[C@@H]4[C@H]3CC[C@@]21CC", "activity change, negative = viability loss": "-1.74% (inactive)"}
{"smiles": "CCCCc1oc2ccccc2c1C(=O)c1cc(I)c(OCCN(CC)CC)c(I)c1", "Potency": "39.8 µM (active)"}
{"smiles": "Cc1nc(NC(=O)N2CCCC2C(N)=O)sc1-c1ccnc(C(C)(C)C(F)(F)F)c1", "note": "(stereo unspecified)", "Potency": "27.3 µM (active)"}
{"smiles": "O=C(c1ccc(/C=C/c2n[nH]c3ccccc23)cc1)N1CCNCC1", "Potency": "6.11 µM (active)"}
{"smiles": "Nc1ccc(C(=O)Nc2cccc(-c3nc(N4CCOCC4)c4oc5ncccc5c4n3)c2)cn1", "Potency": "12.2 µM (active)"}
{"smiles": "CCN(CC)CCOc1ccc(/C(=C(\\Cl)c2ccccc2)c2ccccc2)cc1", "Potency": "28.2 µM (active)"}
{"smiles": "CC(C)C[C@H](NC(=O)[C@H](Cc1ccccc1)NC(=O)c1cnccn1)B(O)O", "Potency": "0.0385 µM (active)"}
{"smiles": "Cc1cc(C(=O)N2CCN(c3cccc(Cl)c3)CC2)n(-c2ccccc2)n1", "Potency": "3.43 µM (active)"}
{"smiles": "COc1ccc2cc3[n+](cc2c1OC)CCc1cc2c(cc1-3)OCO2", "Potency": "0.968 µM (active)"}
{"smiles": "O=C1c2c(O)ccc(O)c2C(=O)c2c(NCCNCCO)ccc(NCCNCCO)c21", "Potency": "0.432 µM (active)"}
{"smiles": "CCN(CC)CCNC(=O)c1c(C)[nH]c(/C=C2\\C(=O)Nc3ccc(F)cc32)c1C", "Potency": "8.91 µM (active)"}
{"smiles": "NC(=O)c1cnc(-c2ccc(C3(N)CCC3)cc2)c(-c2ccccc2)c1", "Potency": "27.3 µM (active)"}
{"smiles": "Cc1ccc(C(=O)Nc2ccc(Oc3cc4cnn(C)c4cc3-c3cn[nH]c3)c(F)c2)c(=O)n1-c1ccc(F)cc1", "Potency": "10.9 µM (active)"}
{"smiles": "COc1cc2c(Oc3ccc(-c4cnc(Nc5ccc(F)cc5)n(C)c4=O)cc3F)ccnc2cc1OCCCN1CCOCC1", "Potency": "21.7 µM (active)"}
{"smiles": "CC(Oc1cc(-n2cnc3ccc(CN4CCN(C)CC4)cc32)sc1C(N)=O)c1ccccc1C(F)(F)F", "note": "(stereo unspecified)", "Potency": "2.43 µM (active)"}
{"smiles": "CN(C)C/C=C/C(=O)Nc1cc2c(Nc3ccc(F)c(Cl)c3)ncnc2cc1OC1CCOC1", "note": "(stereo unspecified)", "Potency": "9.68 µM (active)"}
{"smiles": "Fc1cc(-c2cccc3ncc(-c4cnn(C5CCNCC5)c4)nc23)cc(F)c1CN1CCOCC1", "Potency": "27.3 µM (active)"}
